# Screening results deposited in PubChem BioAssay by National Center for Advancing Translational Sciences (NCATS).
# p53ts 32C tox: kills p53ts cells at the permissive temperature | 130,000 tested, 0.93% active | Potency, µM (titrated, usually from 46.1 µM), for inactives: top-dose activity change, negative = cytotoxicity, hits mostly cytotoxic | H1299-p53A138V at 32C, ATP luminescence viability, 24 h;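 further: potency means the concentration at half of the fitted maximal effect; 0% = DMSO and -100% = full killing by reference compound; nearly all actives have a fitted effect of over 55% in size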
#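 Viability by ATPlite luminescence after 24 h compound treatment (up to 46 uM) at the permissive 32C. Cells are H1299 carrying p53 A138V. Scale runs from DMSO basal to 100 uM tamoxifen as full kill; AC50 from Hill fits.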
# Hsp90 Hop PPI: changes Hsp90-Hop TPR2A binding signal, up or down. Potency, µM (series often up to 57 µM), without a hit: at the top dose activity change, negative = inhibition. AlphaScreen TPR2A-His6 binding biotin-Hsp90 C-terminal peptide. 71,000 tested, 0.44% active; active means well fitted curve in either direction with a large enough effect; inconclusive means small, poorly fitted or top-dose-only effect, or another doubt; further: potency means the concentration at half of the fitted maximal effect; on the % scale 0 is the no-effect control and ±100 the full control effect
# FLuc inh: blocks Photinus pyralis firefly luciferase activity; P08659; purified firefly luciferase, luminescence, 8 min; Potency, µM (top dose mostly 57.1 µM), inactives show at the top dose activity change, negative = inhibition, hits mostly inhibitors; 72,000 tested, 2.2% active; AID 411; further: potency means the concentration at half of the fitted maximal effect; on the % scale 0 is the no-effect control and ±100 the full control effect; nearly all actives have a fitted effect of over 40% in size
# Target sequence (P08659 whole entry, looked up): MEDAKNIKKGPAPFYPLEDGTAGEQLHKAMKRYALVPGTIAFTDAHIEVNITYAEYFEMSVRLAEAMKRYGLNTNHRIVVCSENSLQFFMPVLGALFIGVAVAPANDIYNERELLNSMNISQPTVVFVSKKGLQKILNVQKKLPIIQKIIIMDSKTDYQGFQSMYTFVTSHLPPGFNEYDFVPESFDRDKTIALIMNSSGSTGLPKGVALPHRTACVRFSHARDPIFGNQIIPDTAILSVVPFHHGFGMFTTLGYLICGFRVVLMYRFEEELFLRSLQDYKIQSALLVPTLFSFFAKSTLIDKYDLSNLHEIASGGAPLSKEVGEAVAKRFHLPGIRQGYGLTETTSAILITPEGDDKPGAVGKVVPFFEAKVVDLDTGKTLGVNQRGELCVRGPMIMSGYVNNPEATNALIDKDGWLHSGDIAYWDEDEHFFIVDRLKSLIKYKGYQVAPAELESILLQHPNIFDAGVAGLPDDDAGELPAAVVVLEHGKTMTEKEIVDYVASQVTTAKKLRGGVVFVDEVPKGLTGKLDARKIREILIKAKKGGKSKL
#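 qHTS concentration-response profiling: light output of P. pyralis luciferase with luciferin and 10 uM ATP, imidazole buffer pH 7.2. Read by luminescence after 8-min room-temperature incubation.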
# IkB sig inh: inhibitors of IkB signaling in ABC-DLBCL cells. ABC-DLBCL IkBa-CBG/CBR dual luciferase ratio, 4 h; response scale: scaled: untreated 0%, proteasome inhibitor 100%. Potency, µM (top dose mostly 57.1 µM), for the others: top-dose IkBa stabilization activation. 110,000 tested, 0.04% active. AID 445; active means well fitted curve in the direction sought with a large enough effect in the signal ratio, not every such curve was filed as active; inconclusive means small, poorly fitted or top-dose-only effect, or a change in a side signal; the % refers to the signal ratio;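 further: potency means the concentration at half of the fitted maximal effect; the direction sought is a rising ratio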
#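 Curves were fitted separately to fusion (green), unfused (red) and ratio luminescence, then classed by r2, magnitude and activity. Cells: OCI-Ly3, 4 h compound plus doxycycline at 37C; 10 uM MG-132 defined full response.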
# IMPase inh: IMPase inhibition in cells. P97697. CHO-M1 cells, IP1 accumulation, HTRF TR-FRET ratio. inhibition (IP1 accumulation), % at 46.1 µM. 120,000 tested, under 10 active; active means well fitted curve in the direction sought with a large enough effect in the signal ratio, not every such curve was filed as active; inconclusive means small, poorly fitted or top-dose-only effect, or a change in a side signal; inactive means no such curve, though single readings can be large or run the other way; the % refers to the signal ratio;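 further: cells stimulated with carbachol in lithium chloride buffer; plate controls were DMSO basal wells for no effect and reference inhibitor wells for full effect; higher means more IMPase inhibition seen as more IP1 and lower FRET ratio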
#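 CHO-M1 cells (CHO stably expressing M1 receptor), compound up to 46 uM final, stimulated with carbachol (50 uM as added) in buffer with 50mM LiCl, pH 7.4, 30 min at 37C. Cytosolic IP1 read by TR-FRET; AC50 from Hill fits.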
# p53ts 39C kill: p53ts cell cytotoxicity, nonpermissive temperature | H1299-p53A138V viability at 39C, ATP luminescence, 24 h | Potency, µM (doses to about 46.1 µM), for inactives: top-dose activity change, negative = cell killing, usual class: cytotoxic | 130,000 tested, 1.5% active; further: potency means the concentration at half of the fitted maximal effect; on the % scale 0 is the no-effect control and ±100 the full control effect; nearly all actives have a fitted effect of over 55% in size
# * hit, by the source's call; ? = inconclusive; · = no result shown; ! = repeats disagree; [ ] = remark or other dose. Shown is part of a subset that was picked to be rich in hits. Unless noted, the call rests on the fitted dose curve; in most records, active means well fitted curve in the direction sought with a large enough effect; inconclusive means small, poorly fitted or top-dose-only effect, or another doubt; inactive means no such curve, though single readings can be large; an effect the other way counts as inactive or inconclusive.
SMILES,p53ts 32C tox,Hsp90 Hop PPI,FLuc inh,IkB sig inh,IMPase inh,p53ts 39C kill
NC(=O)c1ccc(-c2nc(-c3ccc4c(c3)OCO4)c(-c3ccccn3)[nH]2)cc1,14.1%,-9.3%,7.94µM*,?,-29.1,8.2%
CC[C@H]1CN(C)[C@H]2Cc3c([nH]c4ccccc34)C(=O)C[C@H]1[C@H]2C(=O)OC,-2.5%[9.22 µM],?,1.4%[11.4 µM],-1.5%[11.4 µM],·,-4.2%[9.22 µM]
Cc1ccc(-c2cn3ccc(C)cc3n2)cc1,0.501µM*,·,·,?,-10.0,0.631µM*
CN(Cc1ccco1)c1cc(-c2cccc(C#N)c2)ncn1,2.9%,-0.3%,2.1%[2.29 µM],-0.8%[11.4 µM],·,-7.4%
Cc1ccccc1Cn1nnc2c(=O)[nH]c(C3CCCN(C(=O)c4ccc(C(C)(C)C)cc4)C3)nc21 (stereo not given),8.5%,·,·,?,·,31.6µM*
Cc1ccc(S(=O)(=O)N[C@H](CO)C(=O)O)cc1,18.1%[9.22 µM],-3.0%[11 µM],2.0%[11.4 µM],0.4%[11.4 µM],·,7.2%[9.22 µM]
Cc1n[nH]c(C)c1C(=O)CC1(O)C(=O)N(Cc2ccccc2)c2ccc(Br)cc21 (stereo not given),·,·,·,·,8.7,·
CCOc1ccc2nc(NC(=O)Cc3cccs3)sc2c1,·,·,·,·,2.0,·
Cc1cccc(C)c1OCCCn1c(CCNC(=O)C2CCCCC2)nc2ccccc21,?,·,·,?,·,15.8µM*
c1ccc2c(c1)Cn1c-2nc2ccccc21,12.6µM*,0.6%,12.6µM*,?,-6.9,7.94µM*
CCOC(=O)c1cccc(NC(=O)c2cc3ccccn3n2)c1,10µM*,·,·,?,·,12.6µM*
CCOC(=O)N1CCC(NC(=O)c2ccc3c(c2)N(Cc2cc(C)ccc2C)C(=O)c2ccccc2S3=O)CC1 (stereo not given),22.3%,·,·,?,·,14.8%
Cc1ccc(C2c3c(-c4ccccc4O)n[nH]c3C(=O)N2CCc2ccccc2)cc1 (stereo not given),12.6µM*,·,·,?,·,31.6µM*
CC(C)c1ccc(C(=O)CC2(O)C(=O)N(CCc3ccccc3)c3ccc(Cl)cc32)cc1 (stereo not given),?,·,·,?,8.7,15.8µM*
CC(C)(C)c1ccc(C(=O)Nc2onc3c2CCCC3)cc1,12.6µM*,·,·,-2.2%,·,12.6µM*
O=C(CCn1c(=O)sc2ccccc21)Nc1nccs1,?,-1.8%,20µM*,2.3%,-0.3,?
CCc1ccc(Cn2c(CNS(=O)(=O)c3ccc4c(c3)CCCC4)nc3cccnc32)cc1,4.3%,·,·,4.5%,·,-18.5%
CCS(=O)(=O)NCCc1sc2nc(-c3ccc(OC)cc3)nn2c1C,1.3%,·,·,-5.3%,·,-30.7%
Cc1ccc(CN2CCC(CNC(=O)c3cc4ccc5cccnc5c4[nH]3)CC2)cc1,?,·,·,?,·,12.6µM*
Cc1ccc(C(=O)N2CCC(C(N)=O)CC2)cc1NC(=O)c1nsc2ccccc12,9.7%,·,·,-1.2%,·,3.8%
NC([N-]/N=C/c1ccccn1)=[S]=[Fe].O=S(=O)(O)O,5.3%[9.22 µM],1.26µM*,0.5%[11.4 µM],0.8%[11.4 µM],·,5.0%[9.22 µM]
CC(C)COc1ccc(C(=O)Nc2onc3c2CCCC3)cc1,?,·,·,-2.0%,·,15.8µM*
CCN(C(=O)c1cn(-c2cccc(OC)c2)c(=O)c2ccccc12)c1ccccc1C,-1.7%,·,·,?,·,-13.6%
O=C(CN1C(=O)C2(SCC(=O)N2c2cccc(Cl)c2)c2ccccc21)NCCc1ccccc1 (stereo not given),3.0%,·,·,7.9%,·,3.7%
Cc1cc(C)cc(N(CC(=O)O)S(=O)(=O)c2cccnc2)c1,0.7%,-2.8%,3.2%,3.7%,·,-4.5%
SMILES,p53ts 32C tox,Hsp90 Hop PPI,FLuc inh,IkB sig inh,IMPase inh,p53ts 39C kill
CC(C)C(=O)NCCc1nc2ccccc2n1CCCOc1ccc(Cl)cc1,·,·,·,·,11.5,·
CCOc1ccc(-n2nc(CO)c(C(=O)NCc3ccccn3)n2)cc1,?,·,·,0.9%,·,?
Cc1sc2ncn(CC(=O)Nc3cccc(C(F)(F)F)c3)c(=O)c2c1S(=O)(=O)N1CCN(C)CC1,8.2%,·,·,?,·,1.9%
O=C(CSc1nc(=O)[nH]c2c1CCC2)NCc1ccc(Cl)cc1,15.4%,·,·,3.0%,·,-11.9%
COc1cc(/C=C\C(=O)N2CCCCC2=O)cc(OC)c1OC,·,-0.3%,1.3%[11.4 µM],?,·,·
O=C(Nc1nc(-c2ccccn2)cs1)c1ncc(Cl)c(Cl)c1Cl,·,·,·,·,1.2,·
CCOc1cc(C2c3c(-c4cc(C)ccc4O)n[nH]c3C(=O)N2CCCOC(C)C)ccc1O (stereo not given),35.3%,·,·,-3.9%,·,3.9%
CCOc1ccc(-c2nc(SCC(=O)Nc3ccc4c(c3)OCCO4)c(-c3ccc(F)cc3)[nH]2)cc1,-29.4%,·,·,?,?,15.8µM*
CC(=O)c1cccc(NC(=O)c2cc(C(C)C)on2)c1,?,-5.7%,15.8µM*,?,2.7,?
COc1ccc(OC(=O)c2cc(-c3ccc4c(c3)OCCO4)on2)cc1,12.6µM*,·,·,0.6%,·,12.6µM*
Cc1ccc(NC2(c3ccccc3)C(=O)c3ccccc3C2=O)cc1F,1.4%,·,·,?,5.5,6.9%
CC(C)CNC(=O)O,3.5%[9.22 µM],-2.7%[11 µM],4.0%[11.4 µM],1.3%[11.4 µM],·,1.3%[9.22 µM]
O=C(c1cc(-c2ccc(Cl)cc2)on1)N1CCOCC1,10µM*,-3.9%,12.6µM*,?,-23.0,12.6µM*
COc1cc(C)nc(Nc2nc(C)c(C(C)=O)s2)n1,·,·,-1.6%[25.5 µM],·,4.7,·
CCCCOc1ccccc1CC1C(=O)Nc2ccc(Br)cc21 (stereo not given),?,·,·,-3.2%,·,12.6µM*
COc1cccc(C(=O)N(Cc2ccc(N(C)C)cc2)Cc2ccco2)c1,-0.3%,·,·,?,·,-3.2%
Cc1cccc(CS(=O)(=O)c2ncc(Cl)c(C(=O)Nc3nc4ccc(F)cc4s3)n2)c1,15.8µM*,·,·,?,·,10µM*
CCN(CC)CCOC(=O)c1ccc(NC(=O)CSc2cc(=O)n(CC)c3ccccc23)cc1,-2.6%,·,·,1.4%,·,10µM*
c1ccc(-c2ccc(N3CC[C@@]4(CCCNC4)C3)cc2)cc1,?,-29.7%,-23.0%[11.4 µM],?,·,?
C[C@@H]1C(=O)O[C@H]2[C@@H](O)[C@@]34[C@H]5C[C@H](C(C)(C)C)[C@@]36[C@H](OC(=O)[C@@H]6O)O[C@@]4(C(=O)O5)[C@@]12O,·,?,-0.3%[11.4 µM],-0.2%[11.4 µM],·,·
O=S(=O)(NCC(c1ccccc1)N1CCc2ccccc21)c1ccc(Cl)cc1 (stereo not given),17.1%,·,·,1.5%,·,25.1µM*
COc1cccc(-c2nnc(-c3ccc(C(F)(F)F)cc3)o2)c1,-3.4%,·,·,·,9.8,-7.0%
CCC(C)NC(=O)CSc1c2c(nc3cc(Cl)ccc13)CCCC2 (stereo not given),2.3%,·,·,9.7%,·,-10.3%
COc1ccc(-c2cn3cc(C)ccc3n2)cc1OC,10µM*,-3.0%,2.51µM*,0.4%,-21.1,12.6µM*
